High-throughput results (PubChem)
The entries come from a sample that favours hits as a whole.
AMA1-RON2 inh = inhibitors of Plasmodium falciparum AMA1-RON2 interaction; AlphaScreen AMA1-biotinylated RON2 peptide binding; Potency, µM (titrated, usually from 58.2 µM), inactives show top-dose activity change, negative = inhibition, hits mostly inhibitors; 360,000 tested, 0.2% active; active = well fitted inhibition curve with a large enough effect; inconclusive = small, poorly fitted or top-dose-only effect; inactive = no such curve, though single readings can be large or run the other way;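 note: potency is the fitted concentration of half-maximal effect; 0% = vehicle wells and -100% = peptide control; nearly all actives have a fitted effect of over 45% in size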
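AMA1 (3D7) with his tag at 25 nM final met compounds first, then biotinylated RON2 peptide at 25 nM; detection used donor plus acceptor beads, 10 µg/mL apiece, read by AlphaScreen after 30 min at room temperature.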
Cycloheximide cs = counter-screen hit for Shiga toxin inhibitors, cycloheximide; cell reporter, cycloheximide protein synthesis inhibition counterscreen; max response, %; 300,000 tested, 12% active; in the data active = max response mostly above about 13%, no sharp cut-off; inactive = mostly below about 14%; note: read at 38.3 µM for the half of the compounds with a filed dose; 0% is about no effect
Shiga toxin inh = inhibitors of Shiga toxin in Vero cells | Vero cells, Shiga toxin protein synthesis inhibition reporter | inhibition, % at 38.7 µM | 290,000 tested, 9.2% active; in the data active = inhibition mostly above about 28%, no sharp cut-off; inactive = mostly below about 43%; note: 0% is about no effect
LASV entry inh = Lassa virus entry inhibition; Lassa virus pseudotype entry inhibition, cell reporter; Potency, µM (highest dose often 37.9 µM), for inactives: at the highest dose activity change, negative = inhibition, hits mostly inhibitors; 300,000 tested, 1.2% active; AID 540256; calls by dose curve; tested in HEK293 cells; note: potency is the fitted concentration of half-maximal effect; % is set by controls: 0 for no effect and ±100 for the full control effect; nearly all actives have a fitted effect of over 50% in size
MARV entry inh = inhibitors of Marburg virus binding or cell entry | AID 540276 | Potency, µM (titrated, usually from 37.8 µM), without a hit: top-dose activity change, negative = inhibition, most hits filed as inhibitors | Marburg virus pseudotyped entry inhibition, cell reporter | 300,000 tested, 1.8% active; calls by dose curve; tested in HEK293 cells; note: potency is the fitted concentration of half-maximal effect; % is set by controls: 0 for no effect and ±100 for the full control effect
An asterisk follows results filed as active; u = inconclusive; x = no result given; [ ] = another dose, or the depositor's remark.

SMILES	AMA1-RON2 inh	Cycloheximide cs	Shiga toxin inh	LASV entry inh	MARV entry inh
Cc1cc2n(n1)C(c1ccc(N(C)C)cc1)Nc1ccccc1-2 (stereo not given)	-24.8%	47.5*	48.1*	-18.1%	u
c1ccc(Oc2cc(-n3cccn3)ncn2)cc1	2.0%	53.7*	73.6*	4.9%	u
O=C(NCCc1cccs1)C1CC(c2ccccc2[N+](=O)[O-])=NO1 (stereo not given)	5.0%	16.4*	74.1*	x	x
CCOC(=O)Cn1c(=O)n(-c2cccc(Cl)c2)c2nc(-c3ccccc3Cl)nc(C(N)=O)c21	x	x	x	25.9%[46.1 µM]	x
CSCCC(NC(=O)/C(=C/c1ccco1)NC(=O)c1ccc(Br)o1)C(=O)O (stereo not given)	19.4%	-2.9	-5.6	x	x
CC(C)C(=O)O/N=C1\CCS(=O)(=O)c2sccc21	-6.7%	0.2	17.6	3.7%	u
c1ccc(-c2ccc(OCCOCCn3cncn3)cc2)cc1	-11.3%	34.6*	56.9*	5.2%	-9.5%[46.1 µM]
CCCC(=O)Nc1sc(C(=O)Nc2cccc(N)c2)c(C)c1C(=O)OC	2.0%	51.4*	59.4*	u	u
Cc1nc2ccc(-c3nc4cc(N)ccc4o3)cc2[nH]1	-5.4%	20.8*	26.7*	u	u
O=C(N/N=C/c1ccc[nH]1)c1cc(-c2cccs2)nc2ccccc12	25.1%	-1.4	-1.1	u	u
O=C1c2ccccc2C(=O)N1CCCc1nc(-c2ccc(Cl)cc2)no1	-1.1%	-1.4	-15.9	x	x
COc1ccc(-c2noc(-c3cc(Cl)ccc3Cl)n2)cc1OC	x	-3.0	-8.9	x	-5.6%
COc1cccc(C(=O)c2c[nH]c(C(=O)NCc3ccco3)c2)c1	2.3%	23.4*	17.6	u	-1.5%[46.1 µM]
NC(Cc1ccccc1)c1csc(Nc2ccccn2)n1 (stereo not given)	90.4%	x	x	x	x
O=C(CCc1nnc(-c2ccc(-c3ccccc3)cc2)o1)N1CCCCC1	-3.5%	48.9*	68.5*	u	u
Cc1ccc(C)c(OCC(=O)NCC2COc3ccccc3O2)c1 (stereo not given)	-7.3%	x	x	x	x
CCCSc1nc(C)nc2c1c(=O)n(C)c(=O)n2C	x	-3.6	2.6	x	-1.3%
O=C(Cn1cccc1C(=O)c1ccccc1)NCc1ccccn1	22.9%	-2.6	-18.1	u	-1.2%
COc1ccc(/C=C2\SC(=S)N(CCC(=O)NCCCn3ccnc3)C2=O)cc1	7.2%	17.9*	15.9	x	x
CC(CC(=O)NCc1ccccc1)C1CCCO1 (stereo not given)	5.0%	17.5*	25.9*	-6.5%	11.9%
O=C(CSc1nc2c(sc3ccccc32)c(=O)n1CCCN1CCOCC1)NCC1CCCO1 (stereo not given)	-1.1%	-1.8	-9.3	u	u
CC1N(C(=O)N2CCOCC2)CCN1S(=O)(=O)c1ccc(Cl)cc1 (stereo not given)	-0.9%	-4.9	-7.8	11.1%	7.8%
Cc1ccc(NC(=S)/C(=C(\[O-])c2ccc(Cl)s2)[n+]2cccc(CO)c2)cc1C	43.6%	39.6*	68.2*	14.7%	u
Cc1cc(=O)n2[nH]c(-c3ccc(F)cc3)cc2n1	27.4%	25.0*	51.0*	-22.8%	22.5%
O=C(NC(=S)NCCC1=CCCCC1)c1ccc(Br)o1	9.2%	25.4	71.9	1.0%[46.1 µM]	u
SMILES	AMA1-RON2 inh	Cycloheximide cs	Shiga toxin inh	LASV entry inh	MARV entry inh
Cc1cc(C)cc(NC(=O)COC(=O)CCCC2=NS(=O)(=O)c3ccccc3N2)c1	-4.1%	0.5	9.7	x	x
CCOc1ccccc1NC(=O)n1ncc2cc(Cl)ccc21	x	x	x	0.1%[46.1 µM]	-5.1%[46.1 µM]
O=C(OCC(=O)N1CCCC1=O)c1ccc(Cl)cc1[N+](=O)[O-]	-2.6%	x	x	14.1%	-20.5%[46.1 µM]
O=C(Nc1ccc(Cl)cc1)c1ccco1	-4.7%	33.5*	55.3	19.8%	u
CCOC(=O)CCCNC(=O)CCNC(=O)c1ccc(OCC(C)C)cc1	-0.5%	-2.9	-2.5	6.3%	u
COc1cc(OC)cc(C(=O)Nc2cccc(NC(=O)c3cccs3)c2)c1	-4.4%	x	x	x	x
CC(C)CCNC(=O)c1cccc(S(=O)(=O)N2CCc3ccccc32)c1	2.4%	-1.2	-15.2	3.98µM*	u
CCOC(=O)c1c(C)nc2sc(C(=O)Nc3ccccc3)c(N)c2c1-c1ccc(OC)cc1	50.9%	-4.2	18.5	8.91µM*	u
C=CCOC(=O)C1=C(C)NC(=S)NC1/C=C/c1ccccc1 (stereo not given)	-21.3%	1.4	-14.6	6.9%	-13.1%
Cc1cc(C)cc(OCc2ccc(C(=O)O)o2)c1	-3.2%	9.3*	27.1	7.9%	11.4%
